Structures are written as SMILES. Values without a mark were called inactive. How the calls were made is not given here.

In the assay the test system is Aerobactin synthetase IucA (Klebsiella pneumoniae hvKP1). Put plainly: IucA enzyme inhibition, primary screen, biochemical, Spectrum library (AID 1346200).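 Further: 100% = wells without compound and 0% = wells lacking enzyme.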 The settings on record: malachite green pyrophosphate, A620, at 8 µM, stronger effect = lower value.
On to `CC(C)c1ccc2c(c1)CCC1C(C)(C(N)=O)CCCC21C` (stereo not given), for which the activity remaining is 103%.
`CC(C)=CC1C(CO)C1(C)C` (stereo not given): the activity remaining is 86.3%.
For `COc1ccc(-c2oc3cc(O[C@H]4O[C@H](CO)[C@@H](O)[C@H](O)[C@H]4O)c(OC)c(O)c3c(=O)c2OC)cc1O`, the activity remaining was 77.6%.
The same measure for `COc1ccc(-c2coc3cc(O)cc(O)c3c2=O)cc1`: 98.7%; for `O[N+]1=CC=CCC1=S.On1ccccc1=S.[Zn]`: 92.5%; for `O=C1CCC(N2C(=O)c3ccccc3C2=O)C(=O)N1` (stereo not given): 117%.
The same measure for `Cc1occc(=O)c1O`: 102%; for `C=CCCCCCCCCCCCC(O)CC(O)COC(C)=O` (stereo not given): 116%.
Take `OCc1c[nH]c2ccccc12`: the activity remaining was 118%.
The same measure for `NC(=O)c1ncn(C2O[C@H](CO)[C@@H](O)[C@H]2O)c1N` (stereo not given in full): 99.1%; for `CNS(=O)(=O)Cc1ccc2[nH]cc(CCN(C)C)c2c1`: 115%.
Next, `CC(N)CCCC(C)(C)O` (stereo not given): 123%.
The same measure for `CCCCC(=O)O[C@H]1CCC2C3CCc4cc(O)ccc4C3CC[C@@]21C` (stereo not given in full): 97.5%.
Consider `O=C(O)c1cn(C2CC2)c2cc(N3CCNCC3)c(F)cc2c1=O`, for which the activity remaining was 77.6%.
Next, `NC(CSCSCC(N)C(=O)O)C(=O)O` (stereo not given): 95.5%.
In the case of `NC(=O)c1cc[n+](CC2=C(C(=O)O)N3C(=O)C(NC(=O)C(c4ccccc4)S(=O)(=O)[O-])C3SC2)cc1` (stereo not given), the activity remaining was 117%.
Next, `O=C(NC(Cc1cc(=O)[nH]c2ccccc12)C(=O)O)c1ccc(Cl)cc1` (stereo not given): 106%; `CO[C@H]1CC(O[C@@H]2/C(C)=C/C[C@@H]3C[C@@H](C[C@]4(CC[C@H](C)[C@@H](C5CCCCC5)O4)O3)OC(=O)[C@@H]3C=C(C)/C(=N/O)[C@H]4OC/C(=C\C=C\[C@@H]2C)[C@]43O)O[C@@H](C)C1O` (stereo not given in full): 119%.
The same measure for `COc1ccc(C(=O)O)c(O)c1OC`: 93.8%.
The same measure for `CCOc1ccc(C(=O)c2ccc(O)c(O)c2O)cc1`: 110%; for `CC1=C2C(O)C(=O)OC3CC4C(C)(C)C(=O)C=C[C@]4(C)C(CC1)[C@]23C` (stereo not given in full): 109%.
Consider `OCCc1ccccc1`, for which the activity remaining was 117%.
The same measure for `CCCSc1ccc2nc(NC(=O)OC)[nH]c2c1`: 111%; for `CC(C)C(C)/C=C/C(C)C1CCC2C3=CC=C4CC(O)CCC4(C)C3CCC21C` (stereo not given): 111%.
The same measure for `COc1cccc(OC)c1C(=O)N[C@@H]1C(=O)N2[C@@H]1SC(C)(C)[C@@H]2C(=O)O`: 85.9%; for `CC1=CCc2c(cc3oc(C)cc(=O)c3c2O)OC1`: 120%; for `NCC1CCCCC1CC(=O)O` (stereo not given): 98.9%.
The same measure for `CC(=O)Oc1ccc2c(c1)CCC1C2CC[C@@]2(C)C1C[C@@H](OC(C)=O)[C@@H]2OC(C)=O` (stereo not given in full): 97.3%.
With `CC1C/C=C/C=C/C=C/C=C/C(O[C@@H]2O[C@H](C)[C@@H](O)[C@H](N)[C@@H]2O)CC2OC(O)(CC(O)CC3OC3/C=C/C(=O)O1)CC(O)C2C(=O)O` (stereo not given in full), the activity remaining is 118%.
Next, `CC(=O)O[C@H]1C[C@@]2(C)[C@@H](C[C@@H](O)C3[C@]2(C)CC[C@H]2[C@H](C)[C@H](O)CC[C@]32C)/C1=C(/CCC=C(C)C)C(=O)O` (stereo not given in full): 110%; `CNc1ccccc1C(=O)N1CCc2c([nH]c3ccccc23)C1=O`: 106%.
The same measure for `OC1C(O)C(O)C(O)C(O)C1O` (stereo not given): 103%; for `CC(=O)N[C@@H](CC(=O)O)C(=O)O`: 110%.
Turning to `Cc1c(C)c2c(c(C)c1O)CCC(C)(COc1ccc(CC3SC(=O)NC3=O)cc1)O2` (stereo not given), the activity remaining was 117%.
The same measure for `O=C1[C@H](CCC(O)c2ccc(F)cc2)[C@@H](c2ccc(O)cc2)N1c1ccc(F)cc1` (stereo not given in full): 122%; for `CC(=O)C1CC[C@H]2C3CC[C@H]4C[C@H](O)CC[C@]4(C)C3CC[C@]12C` (stereo not given in full): 93.6%.
As to `COc1ccc2cc([C@H](C)CO)ccc2c1`, the activity remaining is 118%.
Turning to `CC(C)C(C)/C=C/C(C)[C@H]1CCC2C3=CCC4CC(=O)CC[C@]4(C)C3CC[C@@]21C` (stereo not given in full), the activity remaining is 92.7%.
Next, `COc1cc2ccc(=O)oc2cc1O`: 110%; `CCC(=O)OCC(=O)[C@@]1(OC(=O)CC)[C@H](C)CC2C3C([C@@H](O)C[C@@]21C)[C@@]1(C)C=CC(=O)C=C1C[C@H]3Cl` (stereo not given in full): 106%.

The record behind these values is PubChem BioAssay.
